Assay outcomes from PubChem BioAssay.
Shown is part of a subset that was picked to be rich in hits.
IMPase inh: membrane-permeable compound that blocks inositol monophosphatase; CHO-M1 cells, IP1 accumulation, HTRF TR-FRET ratio; inhibition (IP1 accumulation), % at 46.1 µM; 120,000 tested, under 10 active; AID 901; active means well fitted curve in the direction sought with a large enough effect in the signal ratio, not every such curve was filed as active; inconclusive means small, poorly fitted or top-dose-only effect, or a change in a side signal; inactive means no such curve, though single readings can be large or run the other way; the % refers to the signal ratio;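 further: cells stimulated with carbachol in lithium chloride buffer; higher means more IMPase inhibition seen as more IP1 and lower FRET ratio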
Target sequence (P97697 whole entry, looked up): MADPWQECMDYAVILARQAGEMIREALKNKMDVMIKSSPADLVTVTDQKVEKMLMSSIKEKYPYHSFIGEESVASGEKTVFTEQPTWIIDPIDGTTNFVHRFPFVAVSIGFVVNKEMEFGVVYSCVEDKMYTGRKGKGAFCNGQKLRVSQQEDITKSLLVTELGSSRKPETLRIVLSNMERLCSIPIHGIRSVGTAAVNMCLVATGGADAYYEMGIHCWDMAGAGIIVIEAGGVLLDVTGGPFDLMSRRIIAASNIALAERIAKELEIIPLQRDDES
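Carbachol-driven Gq signalling in CHO-M1 cells (2000/well) generates IP1. Compounds that block IMPase raise IP1 and so reduce the FRET signal from Eu-anti-IP1 and d2-IP1 after a 10 min room-temperature lysis.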
15-hLO-2 inh: blocks human 15-lipoxygenase 2 activity | purified 15hLO-2, xylenol orange hydroperoxide absorbance | Potency, µM (titrated, usually from 57.1 µM), hits mostly inhibitors | 110,000 tested, 0.56% active; further: nearly all actives have a fitted effect of over 60% in size
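Enzyme 50 nM, AA 45 uM, 25 mM Hepes pH 7.5 + 0.01% Triton X-100; cpd preinc 15 min RT, rxn 90 min RT; stop/detect with 200 uM XO + 300 uM Fe(II) in 50 mM H2SO4, 30 min; A573/A405.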
ALOX12 inhib: blocks human 12-lipoxygenase activity; P18054; purified 12-hLO, xylenol orange hydroperoxide absorbance; Potency, µM (doses to about 57.1 µM), usual class: inhibitors; 150,000 tested, 0.12% active; further: nearly all actives have a fitted effect of over 55% in size
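Hydroperoxide formation by human 12-lipoxygenase from 40 uM arachidonic acid was followed colorimetrically via ferric-xylenol orange complex, using the 573/405 nm absorbance ratio. Enzyme concentration was 150 nM, with 30 min reaction at room temperature.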
IMPase Li inh: membrane-permeable IMPase blocker, potentiated with lithium. Potency, µM (highest dose often 59.4 µM), usual class: inhibitors. AID 1457. CHO-M1 cells, IP1 TR-FRET (IP-One), carbachol + lithium. 210,000 tested, 0.35% active;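 further: IP1 builds up when IMPase is blocked and the TR-FRET signal falls; nearly all actives have a fitted effect of over 50% in size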
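Steps: plate 2000 CHO-M1 cells per well and culture 16–30 h; add compound and lithium; incubate 30 min, 37C; add d2-IP1 tracer and Eu cryptate anti-IP1 antibody in lysis buffer; read after 10 min at room temperature.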
Numbers stand for hits; – = inactive; ? = inconclusive; · = no result shown; ! = a repeat was not active; [ ] = another dose, or the depositor's remark. Unless noted, the call rests on the fitted dose curve; in most records, active means well fitted curve in the direction sought with a large enough effect; inconclusive means small, poorly fitted or top-dose-only effect, or another doubt; inactive means no such curve, though single readings can be large; an effect the other way counts as inactive or inconclusive.

SMILES	IMPase inh	15-hLO-2 inh	ALOX12 inhib	IMPase Li inh
O=C(c1ccc2c(c1)[nH]c(=S)n1c3ccccc3nc21)N1CCN(c2ncccn2)CC1	–	?	–	7.08µM
COC(=O)c1cn(NC(=O)C2CCCO2)c(=O)c2ccccc12 (centres undefined)	–	·	–	–
Clc1ccccc1Cc1cn2cc(-c3ccccc3)nc2s1	–	·	·	·
CCCC(=O)Nc1nc(C)c(C(C)=O)s1	·	·	·	8.9µM
Cn1c(=O)c(-c2ccccc2)nc2cnc(Oc3ccccc3)nc21	·	–	–	–
O=[N+]([O-])c1ccc(Cl)c(C2Nc3cccc4cccc(c34)N2)c1	–	12.6µM	?	–
CCCCC/C=C\C/C=C\CC1OC1C/C=C\CCCC(=O)O (centres undefined)	·	·	–	–
Nc1nc(N)c2nc(-c3ccccc3)c(N)nc2n1	–	–	?	13µM!
CC(=O)c1sc(NC(=O)COc2ccccc2)nc1C	·	·	·	10µM
CCCSc1nc(C)c(-c2csc(C(C#N)=C3CCCC3)n2)cc1C#N	?	10µM	–	–
Cc1cc(C)cc(C(=O)NC(=S)Nc2ccc3c(c2)OCCO3)c1	–	·	–	·
Nc1c(C(=O)Nc2ccc(Br)cc2)sc2nc(-c3ccco3)ccc12	?	?	?	11.2µM
CC(CC1C(C#N)=C(N)SC(N)=C1C#N)c1ccccc1 (centres undefined)	–	20µM	–	–
CN1CC[C@@]2(CCN3CCc4c(oc5ccccc45)[C@@H]3C2)N(C)C1=O	–	–	–	·
Cc1ccc2c(C)cc(=S)[nH]c2c1	·	·	·	–
CN1CCCc2cc3c(C(F)(F)F)cc(=O)oc3nc21	?	–	–	10µM
NSc1nc(N)c2nc(-c3ccccc3)c(-c3ccccc3)nc2n1	·	·	·	–
CC(=O)c1sc(NC(=O)COc2ccc(Cl)cc2Cl)nc1C	·	·	·	10µM
Cc1cnc(CNc2nc(-c3ccc(C(=O)N(C)C)cc3)nc3ccccc23)cn1	·	–	–	–
CCCSc1nc(SCC(=O)NCc2ccccc2)c2c3c(sc2n1)COC(C)(C)C3	–	–	–	10µM
CSc1nnc2c(n1)OC(c1cccc(O)c1Cl)Nc1ccccc1-2 (centres undefined)	–	·	·	·
Cc1noc(C)c1-c1ccc2ncnc(N3CCN(C)CC3)c2c1	·	–	·	–
CCOC(=O)c1c2ccc(OCC(=O)NN)cc2n2ccccc12	·	·	·	–
O=C(O)c1c(-c2c3ccc(=O)cc-3oc3cc(O)ccc23)cc2ccccc2c1-c1ccccc1	·	–[11.4 µM]	–[11.4 µM]	–
CCc1ccc(C(=O)NC(=S)Nc2ccc3c(c2)OCCO3)cc1	–	·	14µM	–
SMILES	IMPase inh	15-hLO-2 inh	ALOX12 inhib	IMPase Li inh
CCN1CCC[C@@H]1CNC(=O)c1c(O)c(Cl)cc(Cl)c1OC	–	–	–	·
Nc1cc(-c2ccccc2)ccc1O	–	13µM	?	–
CN1c2cccc3cccc(c23)N(C)C1(C)C	–	16µM	–	–
O=C(O)c1ccc(C(=O)O)c(C(=O)O)c1.[NH-][C@@H]1CCCC[C@@H]1[NH-].[Pt]	·	–[11.4 µM]	–[11.4 µM]	–
COC(=O)c1ccccc1N/C=C1\CCc2c(c(C)nn2-c2ccccn2)C1=O	–	2.5µM	–	–
CC(c1ccccc1)C1C(C#N)=C(N)SC(N)=C1C#N (centres undefined)	–	–	–	·
CC(C)N1C(=O)CC(Nc2ccc(N3CCOCC3)cc2)C1=O (centres undefined)	–	25µM	?	–
Cn1c(=O)c(-c2ccc(F)cc2)nc2cnc(Oc3ccccc3)nc21	·	–	–	7.9µM
COc1ccccc1N1C(=O)CC(Nc2ccc(N3CCOCC3)cc2)C1=O (centres undefined)	–	–	?	–
O=C(O)c1ccccc1NS(=O)(=O)c1ccccc1F	·	·	–	·
Cc1nc2cnc(OCc3ccccc3)nc2n(CCc2ccccc2)c1=O	·	–	·	–
COc1cc(N=c2ssnc2Cl)cc(OC)c1	–	?	10µM	–
COC(=O)CN1C(=O)S/C(=C/c2ccc(N3CCCCC3)o2)C1=O	–	13µM	–	–
C=CCOc1ccc(C2C(C(=O)c3ccco3)=C(O)C(=O)N2c2nnc(C)s2)cc1 (centres undefined)	·	·	·	11µM
CCOc1ccc(Cn2nnc(C(=O)NCc3ccc(OC)cc3)c2N)cc1	?	·	–	11µM
N#Cc1c(-c2ccco2)c2c([nH]c1=S)CCCC2	–	–	–	–
CCC1=NNc2cccc3c(OC)ccc1c23	–	5µM	–	–
CC1Cc2cc(/C(O)=C3/C(=O)C(=O)N(CCN4CCOCC4)C3c3cccc(Cl)c3)ccc2O1 (centres undefined)	?	–	–	6.3µM
NC(N)=NC[C@@H]1CCCCCCN1	·	–[11.4 µM]	–[11.4 µM]	–
Cn1c(=O)c(-c2ccc(Cl)cc2)nc2cnc(Oc3ccccc3)nc21	·	–	–	11µM
CCOc1ccc(NC(=O)c2cc3c(=O)n(C)c4ccccc4c3n2C)cc1	–	–	–	7.9µM
CC(=O)c1sc(NC(=O)COc2c(C)cc(Cl)cc2C)nc1C	·	·	·	–
COc1ccc(S(=O)(=O)N(C(C)=O)c2ccc3oc(=O)sc3c2)cc1	–	–	8.9µM	–
CC[n+]1c(/C=C2\C=C(C)CC(C)(C)C2)sc2ccccc21	–	25µM	–	–
CCOC(=O)c1c(C)nc2c(c1-c1cc(OC)ccc1OC)C(=O)c1ccccc1-2	–	–	–	–
SMILES	IMPase inh	15-hLO-2 inh	ALOX12 inhib	IMPase Li inh
CCOC(=O)c1c(C)[nH]sc1=S	?	?	–	14µM
CCOc1ccccc1NC(=S)Nc1ncccc1C	–	·	20µM	·
O=C(NCCN1CCN(c2ccccc2)CC1)c1ccc2c(c1)[nH]c(=S)n1c3ccccc3nc21	·	·	·	10µM
CCOc1ccc(/C(O)=C2/C(=O)C(=O)N(CCOCCO)C2c2ccc(F)cc2)cc1 (centres undefined)	?	–	–	11µM
O=c1c2ccccc2sn1-c1ccc(S(=O)(=O)N2CCCC2)cc1	–	0.4µM	?	–
CCOc1ccc2nc(C)cc(Nc3ccccc3OCC)c2c1	–	·	·	·
COc1cc2c(cc1OC)-c1cc3nc4ccccc4nc3n1C(C)(C)C2	–	25.1µM	–	–
COCC(=O)N1CCC2(CC1)CN(c1ccc(-c3ccccc3)cc1)C2	·	?	–	–
CCCCn1nnc(NC(=O)c2sc3cc(Cl)ccc3c2Cl)n1	?	–	–	10µM
CCOc1ccc2nc(-c3cc(NC(C)=O)ccc3O)sc2c1	·	·	·	10µM
CCOc1ccc(NS(=O)(=O)c2ccc3[nH]cc(C(=O)NCC4CCCO4)c(=O)c3c2)cc1 (centres undefined)	–	–	–	?
CC(=O)c1sc2nc(-c3ccc(C)cc3)c3c(c2c1N)CCCC3	·	·	–	–
CSC(=NC1CCCCC1)NS(=O)(=O)c1ccccc1	–	–	–	–
COc1cc(/C=C2\SC(=S)N(Nc3ccccc3)C2=O)ccc1O	·	·	–	–
CCCCc1nc2c(c3c1C[C@H](C)OC3)CN(C(=O)c1cc(I)ccc1F)CC2	·	·	–[11.4 µM]	–
CCCCCCCCN	·	–	–	–
Cc1cc(C)cc(-c2cc3c(c(-c4c(O)c(-c5cc(C)cc(C)c5)cc5c4CCCC5)c2O)CCCC3)c1	·	·	·	–
CCCCC1CCC(CCCC(C)CCC(=O)O)CC1 (centres undefined)	–	·	·	·
